Values joined by “and” are separate entries in the source; they are usually repeats but may differ in a detail not shown here. Equal entries are not always repeated. Inconclusive results are not listed. Values without a mark were called inactive. Active and inactive are the calls of the source. Calls follow the shape of the dose curve; as a rule, active = well fitted cell-killing curve with a large enough effect in the repeat runs; inconclusive = weak or mixed curves, or effect the other way; inactive = flat fitted curve, though single readings scatter.
% is scaled to controls: 0 for no effect and ±100 for the full control effect; potency is read from the fitted curve at half-maximal effect.

The nature of this assay: qHTS assay to identify small molecule that activate the aryl hydrocarbon receptor (AhR) signaling pathway - cell viability counter screen (AID 743086). Also: nearly all actives have a fitted effect of over 45% in size.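 As to viability change, negative = cytotoxic: HepG2 liver cells carrying the AhR DRE luciferase reporter.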 The note with it: HepG2-AhR-luc viability, CellTiter-Fluor, 24 h; series mostly up to 70.3 µM; viability change, negative = cytotoxic: at the top concentration. The text has this: U.S. Tox21 Program National Center for Advancing Translational Sciences [NCATS] NIH Chemical Genomics Center [NCGC] U.S. Environmental Protection Agency [EPA] National Institutes of Environmental Health Sciences [NIEHS] National Toxicology Program [NTP] U.S. Food and Drug Administration [FDA] Tox21 Assay overview: The Aryl hydrocarbon Receptor (AhR), a member of the family of basic helix-loop-helix transcription factors, is crucial to adaptive responses to environmental changes. AhR mediates cellular responses to environmental pollutants such as aromatic hydrocarbons through induction of phase I and II enzymes but also interacts with other nuclear receptor signaling pathways A cell based HepG2-AhR-luc assay (HG2L7.5c1 cell line, developed by Dr. Michael S. Denison, University of California at Davis) was used to assess the activation of AhR. HepG2 (human hepatocellular carcinoma) cells were stably transfected with an Ah receptor-responsive firefly luciferase reporter gene plasmid containing 20 dioxin responsive elements and luciferase reporter gene. Increased luciferase activity can be used to identify the compounds that induce AhR activation. The cytotoxicity of the compounds screened against the HepG2-AhR-luc cell line was tested in parallel by measuring the cell viability using CellTiter-Fluor assay in the same wells.
Tox21 Assay Protocol Summary: 4000 cells in 5 uL/well were dispensed into white wall/solid bottom 1536-well plates using a Multidrop Combi (Thermo Fisher Scientific Inc., Waltham, MA) dispenser. After the assay plates were incubated at 37C for 5 h, 23 nL of compound or DMSO vehicle was transferred to the assay plates by a pintool station (Kalypsys, San Diego, CA). The plates were incubated at 37C for 24 hr. For cell viability measurement, 1 ul/well of CellTiter-Fluor reagent (Promega, Madison, WI) was added into the assay plates using a Flying Reagent Dispenser (FRD) (Aurora Discovery, CA),and then the assay plates were incubated at 37C for 30 min. The fluorescence intensity in the plates was measured using a ViewLux plate reader (PerkinElmer, Shelton, CT), followed by the addition of 4 uL of ONE-Glo Luciferase Assay reagent (Promega) using an FRD (Aurora Discovery). After the assay plates were incubated at room temperature for 30 min, luminescence intensity was measured using a ViewLux plate reader (Perkin Elmer).
A general note: In qHTS, concentration-response curves come from the screen itself.
As for `O=C1C(Cl)=C(Cl)C(=O)C(Cl)=C1Cl`, the Potency result was “inactive”.

Take `ClC1(Cl)C2(Cl)C3(Cl)C4(Cl)C(Cl)(Cl)C5(Cl)C3(Cl)C1(Cl)C5(Cl)C24Cl` (stereo not given): the “viability change, negative = cytotoxic” value is 9.7%.

For `Clc1ccc(C(c2ccc(Cl)cc2)C(Cl)Cl)cc1`, the Potency result was “inactive”.

As for `COP(=O)(OC)Oc1ccc([N+](=O)[O-])cc1`, the “viability change, negative = cytotoxic” value was -17.5%.

For the compound `CC(=O)O.CC(=O)O.CC(=O)O.CC(=O)O.CC(=O)O.CC(=O)O.CC(=O)O.O.O.[Cr].[Cr].[Cr]`, the “viability change, negative = cytotoxic” value is -0.255%.

Turning to `ClC1=C(Cl)[C@]2(Cl)[C@@H]3[C@H]4C[C@H]([C@@H]5O[C@H]45)[C@@H]3[C@@]1(Cl)C2(Cl)Cl`, the Potency entry was “inactive”.

With `c1ccc(Nc2ccc(Nc3ccccc3)cc2)cc1`, the “viability change, negative = cytotoxic” value was -8.15%.

On to `O=C(Cl)c1ccccc1F`, for which the “viability change, negative = cytotoxic” value was -9.44%.

Consider `N#Cc1c[nH]cc1-c1cccc2c1OC(F)(F)O2`, for which the “viability change, negative = cytotoxic” value is -2.25%.

On to `COc1ccc2[nH]cc(CCN(C(C)C)C(C)C)c2c1`, for which the “viability change, negative = cytotoxic” value is 5.71% [at 95 µM].

For `CCCCC(CC)COC(=O)c1ccccc1C(=O)OCC(CC)CCCC` (stereo not given), the “viability change, negative = cytotoxic” value is -4.95%.

With `COc1c2c(cc3c1OCO3)CCN(C)C2`, the “viability change, negative = cytotoxic” value was 5.63% [at 32.5 µM].

`N#CSCc1ccccc1`: the “viability change, negative = cytotoxic” value is 8.88% [at 95 µM].

Consider `CNC(C)(C)Cc1ccccc1`, for which the “viability change, negative = cytotoxic” value was 5.69% [at 32.5 µM].

On to `Brc1cccc(-c2ccccc2)c1`, for which the “viability change, negative = cytotoxic” value was -0.738% [at 95 µM].

With `O=[N+]([O-])c1ccccc1-c1ccccc1`, the “viability change, negative = cytotoxic” value was 7.58%.

For `CC(C)C(Nc1ccc(C(F)(F)F)cc1Cl)C(=O)OC(C#N)c1cccc(Oc2ccccc2)c1` (stereo not given), the “viability change, negative = cytotoxic” value was 6.35% [at 95 µM].

With `c1cc[n+]2c(c1)-c1cccc[n+]1CC2`, the “viability change, negative = cytotoxic” value is 5.06%.

In the case of `CCOP(=S)(NC(C)C)Oc1ccccc1C(=O)OC(C)C` (stereo not given), the “viability change, negative = cytotoxic” value is 1.17%.

`CCN1CCC2(CC1)COc1cc3c(cc12)N(C(=O)c1ccc(-c2ccc(-c4nnc(C)o4)cc2C)cc1)CC3`: the Potency is 28.3 µM (active).

With `O=[N+]([O-])c1ccc(Cl)c(Cl)c1Cl`, the “viability change, negative = cytotoxic” value is -3.9%.

Turning to `C1=CCC=C1`, the “viability change, negative = cytotoxic” value is 10.5%.

With `Cc1nn(-c2cc(NS(C)(=O)=O)c(Cl)cc2Cl)c(=O)n1C(F)F`, the “viability change, negative = cytotoxic” value was 2.82%.

Turning to `O=S(=O)(O)F`, the “viability change, negative = cytotoxic” value is -0.213% [at 95 µM].

With `OCC(Br)CBr` (stereo not given), the “viability change, negative = cytotoxic” value is -3.67% [at 95 µM].

Take `CC(C)N(C(=O)CCl)c1ccccc1`: the Potency was 38.6 µM (active) and 68.6 µM (active).

With `CCCCN(CCCC)C(=S)[S-].CCCCN(CCCC)C(=S)[S-].[Ni+2]`, the “viability change, negative = cytotoxic” value is -0.176%.

With `CC(Cc1ccc2c(c1)OCO2)NO` (stereo not given), the “viability change, negative = cytotoxic” value is -2.41% [at 95 µM].

`S=C=Nc1ccccc1`: the “viability change, negative = cytotoxic” value is -2.68% [at 95 µM].

Turning to `COC(=O)/C=C(\C)OP(=O)(OC)OC`, the “viability change, negative = cytotoxic” value is 10.5%.

On to `CC(=O)[O][Pb]([c]1ccccc1)([c]1ccccc1)[c]1ccccc1`, for which the Potency was 3.86 µM (active).

Take `CC(C)N(C(=O)SC/C(Cl)=C/Cl)C(C)C`: the “viability change, negative = cytotoxic” value is -0.84% [at 95 µM].

As for `CCC1COC(Cn2cncn2)(c2ccc(Cl)cc2Cl)O1` (stereo not given), the “viability change, negative = cytotoxic” value is -6.43%.

For `CC(=O)[O-].CC(=O)[O-].[Co+2]`, the “viability change, negative = cytotoxic” value was 12.7%.

On to `Cc1ccccc1OP(=O)(Oc1ccccc1C)Oc1ccccc1C`, for which the “viability change, negative = cytotoxic” value is 0.51% [at 95 µM].

Take `CCC(C)c1cccc(C(C)CC)c1O` (stereo not given): the “viability change, negative = cytotoxic” value is -3.22%.

With `O=P(Cl)(Cl)Cl`, the “viability change, negative = cytotoxic” value is 12.3% [at 95 µM].

`CNC(=O)Oc1cc(C)cc(C(C)C)c1`: the “viability change, negative = cytotoxic” value was 3.18%.

For `CCC(C)Nc1c([N+](=O)[O-])cc(C(C)(C)C)cc1[N+](=O)[O-]` (stereo not given), the “viability change, negative = cytotoxic” value was -7.03%.

Turning to `COP(=S)(NC(C)C)Oc1ccc(C)cc1[N+](=O)[O-]` (stereo not given), the “viability change, negative = cytotoxic” value is -23.8%.
